Data on 14 compounds can be found in PubChem BioAssay.

Experiment [1] in a line: inhibitors of TNFa-induced NFkB p65 translocation, primary screen, imaging, HUVEC, MLSMR starter and 10KST1 sets (AID 438;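 active = inhibition above 20% together with a positive visual image hit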;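 also: compound added about 3h40 before a 20 min TNFalpha stimulation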;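 as to inhibition: signal is the nuclear over cytoplasmic p65 intensity ratio per well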). Particulars: HUVEC TNFa-induced p65 nuclear translocation; cell count: measured here: nuclei count (cytotoxicity indicator), at 2.08 µM; inhibition: at 2 µM, stronger effect = higher value, 0% TNFa-plus-vehicle, 100% no-TNFa wells.
A short description of experiment [2]: inhibitors of mutant huntingtin aggregation, primary screen, imaging, exon1htt(103Q)mCFP cells, high-content imaging (AID 483;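 active = visual image review flags a hit and inhibition of aggregation exceeds 20%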;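 also: compound exposure lasted 3 days before fixation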;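 as to nuclei count: percent of the per-plate median nuclei count of sample wells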). Particulars: exon1htt(103Q)mCFP cell line, aggregate imaging, at 2 µM; inhibition of aggregation: stronger effect = higher value; nuclei count: measured here: cell count, toxicity.
Experiment [3] can be described thus: inhibitors of E-selectin induction by TNFa, primary screen, imaging, HUVEC, immunofluorescence, MLSMR starter and 10KST1 sets (AID 487;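 active = visually confirmed hit in the image check and inhibition above 20%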;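 as to inhibition: signal is fraction of cell area covered by stained E-selectin grains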;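 as to nuclei count: 100% = median nuclei count of all wells on the same plate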). Particulars: HUVEC TNFalpha-induced E-selectin immunofluorescence imaging, at 2 µM; inhibition: stronger effect = higher value; nuclei count: measured here: cell number, toxicity.
Experiment [4] has as its target Voltage-gated potassium channel subunit beta-2 (Rattus norvegicus) (UniProt P62483). Kind of experiment: KvBeta enzyme negative modulators, primary screen, biochemical, NADPH fluorescence (AID 622;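 active = fluorescence slope higher than the sample average by over 3 SD, cut at about -0.22 in these data, passing the limit was not always enough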;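 also: slope of raw intensity against log time taken from 70 to 1610 s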). The note with it: recombinant KvBeta, 4-cyanobenzaldehyde reduction, at 10 µM, stronger effect = higher value.
The target is the same in experiment [5]. Kind of experiment: KvBeta positive modulators, primary screen, biochemical, NADPH fluorescence (AID 623;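 active = NADPH fluorescence slope more negative than the mean of all samples by about 3 SD, 99.7% confidence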;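 also: fluorescence intensity change per second fitted from 20 to 320 s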). Particulars: Recombinant KvBeta, NADPH fluorescence decrease slope, 10 min; at 10 µM; stronger effect = lower value.
For experiment [6], the target named is Alpha-2C adrenergic receptor (Homo sapiens) (UniProt P18825). Kind of experiment: modulators of alpha2C/GIRK thallium flux, primary screen, cell-based, HEK293 alpha2C/GIRK1/2 (AID 624;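 active = fluorescence slope after compound addition differing from the mean of all screened samples at 99.7% confidence, in either direction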;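 also: slope of fluorescence ratio to pre-addition baseline per second over 15 to 24 s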). The note with it: thallium flux BTC fluorescence, at 10 µM, actives lie on both sides.
Alpha-2C adrenergic receptor (Homo sapiens), sequence (P18825 whole entry, looked up): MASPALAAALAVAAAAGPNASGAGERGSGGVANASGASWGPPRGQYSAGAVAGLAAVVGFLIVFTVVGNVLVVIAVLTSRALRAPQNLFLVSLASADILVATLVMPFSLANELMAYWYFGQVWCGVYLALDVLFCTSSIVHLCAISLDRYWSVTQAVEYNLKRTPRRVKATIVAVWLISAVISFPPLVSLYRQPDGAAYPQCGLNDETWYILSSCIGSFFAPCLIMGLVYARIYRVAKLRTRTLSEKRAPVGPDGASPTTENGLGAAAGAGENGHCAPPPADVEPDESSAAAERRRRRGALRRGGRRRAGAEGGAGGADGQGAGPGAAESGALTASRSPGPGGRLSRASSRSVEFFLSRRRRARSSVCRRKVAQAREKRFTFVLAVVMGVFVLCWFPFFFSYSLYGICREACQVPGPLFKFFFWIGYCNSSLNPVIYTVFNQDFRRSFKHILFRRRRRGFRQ
Experiment [7] in a line: inhibitors of Sendai virus-induced IRF3 signaling, primary screen, TLR/RLR signaling modifier project, cell-based, Sendai virus stimulus, luciferase, 10K MLSCN set (AID 602276).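 Also: firefly luciferase from ISG56 promoter only with Renilla not read in this screen; 0% = Sendai virus plus DMSO and 100% = medium plus DMSO without virus.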 The note with it: HEK293 RL24 IRF3 luciferase reporter, at 10 µM, stronger effect = higher value. (In general: A reporter such as luciferase makes a cellular process visible.)
A short description of experiment [8]: inhibitors of poly I:C-induced TLR3 signaling, primary screen, cell-based, poly I:C stimulus, luciferase, 10K MLSCN set (AID 602277;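 active = inhibition of the reporter signal at or above 50%; inactive = inhibition below 50%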). The note with it: HEK293-TLR3 RL24 IRF3 luciferase reporter, at 10 µM, stronger effect = higher value.

Calls of active or inactive are those of the source.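 The calls were made as follows, unless noted: active = inhibition at or above 50% at 10 µM; inactive = inhibition below 50%.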

Voltage-gated potassium channel subunit beta-2 (Rattus norvegicus), sequence (P62483 whole entry, looked up): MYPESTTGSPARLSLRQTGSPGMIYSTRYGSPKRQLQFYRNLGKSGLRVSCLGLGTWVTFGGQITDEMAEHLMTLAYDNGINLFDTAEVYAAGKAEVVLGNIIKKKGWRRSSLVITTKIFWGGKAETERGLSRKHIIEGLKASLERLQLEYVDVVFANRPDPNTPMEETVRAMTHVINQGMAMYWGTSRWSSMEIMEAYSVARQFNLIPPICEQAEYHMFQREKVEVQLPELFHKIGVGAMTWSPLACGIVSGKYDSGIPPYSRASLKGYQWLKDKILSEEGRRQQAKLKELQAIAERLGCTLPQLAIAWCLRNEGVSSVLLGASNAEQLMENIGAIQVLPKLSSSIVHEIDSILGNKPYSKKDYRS

For `CC1=C(C(=O)OC2CCCC2)C(c2ccc(C)o2)C2=C(CC(c3cccs3)CC2=O)N1` (centres undefined), the cell count in experiment [1] was found to be 346. Besides, the inhibition (commonly the drop in the measured response relative to a control, in per cent) in experiment [1] is 3.5% (inactive); in experiment [3], -10.5% (inactive); in experiment [7], -5.28% (inactive); in experiment [8] it was 16.8% (inactive). The inhibition of aggregation in experiment [2] was -7.2% (inactive). The nuclei count is 81.1% in experiment [2] and 99% in experiment [3]. Further, in experiment [4], the fluorescence slope was -0.459 (inactive). In addition, in experiment [5], the NADPH fluorescence slope is -5.5e-05 (inactive). Also, the slope in experiment [6] was 0.00301 (inactive).

For the compound `CC(C)Cn1c(N)c(C(=O)NCCN2CCOCC2)c2nc3ccccc3nc21`, the cell count in experiment [1] came to 440. Moreover, the inhibition is -2.8% (inactive) in experiment [1], -37.1% (inactive) in experiment [3], 19.1% (inactive) in experiment [7] and 19.8% (inactive) in experiment [8]. Besides, in experiment [2], the inhibition of aggregation was -15.6% (inactive). For the same compound, the nuclei count in experiment [2] came out at 101%; in experiment [3], 81.3%. For the same compound, the fluorescence slope in experiment [4] is -0.0147 (inactive). For the same compound, in experiment [5], the NADPH fluorescence slope was -9e-06 (inactive). Further, the slope in experiment [6] is 0.00559 (inactive).

In the case of `COc1cccc(C2CC(=O)Nc3cc4c(cc32)OCCO4)c1OC(C)C` (centres undefined), in experiment [1], the cell count was 556. The inhibition in experiment [1] was 1.9% (inactive); in experiment [3] it was -18.7% (inactive); in experiment [7], 9.49% (inactive); in experiment [8] it was 17.8% (inactive). Moreover, the inhibition of aggregation in experiment [2] is 7.2% (inactive). The nuclei count in experiment [2] came to 119%; in experiment [3] it was 104%. Also, the fluorescence slope in experiment [4] is -0.497 (inactive). In addition, in experiment [5], the NADPH fluorescence slope is -6e-05 (inactive). Also, in experiment [6], the slope was 0.00619 (inactive).

With `O=C(CCCC(=O)OCC(=O)NC1CCCC1)Nc1ccccn1`, the cell count in experiment [1] amounted to 463. Further, the inhibition in experiment [1] was 2.6% (inactive); in experiment [3], -130% (inactive); in experiment [7], 14% (inactive); in experiment [8], 17.5% (inactive). For the same compound, in experiment [2], the inhibition of aggregation was 1.1% (inactive). Moreover, the figures for the nuclei count in experiment [2] and in experiment [3] were 113% and 179%, respectively. In addition, in experiment [4], the fluorescence slope is -0.6 (inactive). The NADPH fluorescence slope in experiment [5] was -4.5e-05 (inactive). The slope in experiment [6] is 0.00354 (inactive).

As for `CCOC(=O)CSc1nnc(-c2ccc(Cl)cc2Cl)o1`, the cell count in experiment [1] came out at 376. Further, the inhibition is 1.9% (inactive) in experiment [1], -57.5% (inactive) in experiment [3], 4.99% (inactive) in experiment [7] and 2.18% (inactive) in experiment [8]. Moreover, the inhibition of aggregation in experiment [2] was -9.2% (inactive). In addition, the nuclei count in experiment [2] amounted to 93.8%; in experiment [3], 116%. Also, in experiment [4], the fluorescence slope is -0.405 (inactive). Moreover, in experiment [5], the NADPH fluorescence slope was -2.6e-05 (inactive). Also, in experiment [6], the slope is 0.00557 (inactive).

With `O=C(NCCO)c1cc2ccccc2cc1O`, in experiment [1], the cell count worked out at 489. Moreover, the inhibition in experiment [1] is -8.2% (inactive); in experiment [3], -92.3% (inactive); in experiment [7], -5.48% (inactive); in experiment [8], -4.78% (inactive). The inhibition of aggregation in experiment [2] is 23.4% (inactive). Further, the nuclei count is 85.8% in experiment [2] and 109% in experiment [3]. The fluorescence slope in experiment [4] was -0.47 (inactive). The NADPH fluorescence slope in experiment [5] was -2.1e-05 (inactive). In addition, the slope in experiment [6] was 0.00658 (inactive).

Take `CC1CCCCN1S(=O)(=O)c1ccc(NC(=O)c2cccs2)cc1` (centres undefined): the cell count in experiment [1] worked out at 678. Also, the inhibition in experiment [1] is -14.6% (inactive); in experiment [3], -25.1% (inactive); in experiment [7] it was -0.562% (inactive); in experiment [8], 5.71% (inactive). In experiment [2], the inhibition of aggregation was 25.4% (inactive). The nuclei count turned out to be 86.3% in experiment [2] and 104% in experiment [3]. Further, the fluorescence slope in experiment [4] was -0.431 (inactive). Moreover, the NADPH fluorescence slope in experiment [5] is 9.2e-06 (inactive). In addition, the slope in experiment [6] was 0.00361 (inactive).

In the case of `Cc1sc(NC(=O)CSc2nc(N)n(CC(=O)c3ccccc3)n2)c(C#N)c1C`, in experiment [1], the cell count came to 403. In addition, the inhibition is -0.8% (inactive) in experiment [1], -61.6% (inactive) in experiment [3], -14.5% (inactive) in experiment [7] and -21.2% (inactive) in experiment [8]. In addition, in experiment [2], the inhibition of aggregation was -21.4% (inactive). Besides, the nuclei count in experiment [2] and in experiment [3] was 111% throughout. For the same compound, in experiment [4], the fluorescence slope is -0.612 (inactive). Besides, the NADPH fluorescence slope in experiment [5] is -2.1e-05 (inactive). In addition, the slope in experiment [6] is 0.00622 (inactive).

On to `O=C(CC(=O)c1cc(Cl)ccc1O)c1ccccc1`, for which, in experiment [1], the cell count amounted to 435. Besides, the inhibition is 3.8% (inactive) in experiment [1], -68.1% (inactive) in experiment [3], -30.5% (inactive) in experiment [7] and -67.7% (inactive) in experiment [8]. For the same compound, in experiment [2], the inhibition of aggregation was -1.9% (inactive). The nuclei count in experiment [2] was determined as 99.3%; in experiment [3], 126%. The fluorescence slope in experiment [4] is -0.41 (inactive). The NADPH fluorescence slope in experiment [5] is 2.8e-05 (inactive). Also, the slope in experiment [6] is 0.00798 (inactive).

As for `CSc1cccc(NS(=O)(=O)c2ccccc2)c1`, the cell count in experiment [1] is 420. The inhibition in experiment [1] was -1.4% (inactive); in experiment [3], -38% (inactive); in experiment [7], 9.48% (inactive); in experiment [8], 27.9% (inactive). For the same compound, in experiment [2], the inhibition of aggregation was -3.4% (inactive). In addition, the nuclei count in experiment [2] was 99.5%; in experiment [3], 106%. In experiment [4], the fluorescence slope was -0.283 (inactive). The NADPH fluorescence slope in experiment [5] is -2.2e-05 (inactive). Besides, the slope in experiment [6] was 0.00527 (inactive).

Consider `O=C(CCn1c(=O)oc2ccccc21)NCc1ccco1`, for which the cell count in experiment [1] is 686. The inhibition in experiment [1] is -5.9% (inactive); in experiment [3], -32.5% (inactive); in experiment [7], -5.54% (inactive); in experiment [8], 6.8% (inactive). For the same compound, the inhibition of aggregation in experiment [2] was -10% (inactive). The values for the nuclei count in experiment [2] and in experiment [3] were 104% and 127%, respectively. In experiment [4], the fluorescence slope was -0.598 (inactive). Moreover, the NADPH fluorescence slope in experiment [5] is -5.1e-05 (inactive). Further, the slope in experiment [6] is 0.00749 (inactive).

Consider `O=S(=O)(c1ccc(N2CCN(c3ccc(F)cc3)CC2)cc1)N1CCCC1`, for which the cell count in experiment [1] was determined as 230. Moreover, the inhibition in experiment [1] is 14% (inactive); in experiment [3] it was -32.4% (inactive); in experiment [7], 10.2% (inactive); in experiment [8], 19.7% (inactive). In addition, the inhibition of aggregation in experiment [2] is -8.7% (inactive). Further, the nuclei count was determined as 95.7% in experiment [2] and 106% in experiment [3]. Further, the fluorescence slope in experiment [4] is -0.476 (inactive). Besides, in experiment [5], the NADPH fluorescence slope is -2.4e-05 (inactive). The slope in experiment [6] was 0.00651 (inactive).

Turning to `CCOC(=O)c1[nH]c(C)c(C(=O)NCC2CCCO2)c1C` (centres undefined), the cell count in experiment [1] was found to be 390. The inhibition was 2.8% (inactive) in experiment [1], -13.6% (inactive) in experiment [3], 8.72% (inactive) in experiment [7] and 14.8% (inactive) in experiment [8]. The inhibition of aggregation in experiment [2] was 5.8% (inactive). Moreover, the nuclei count amounted to 103% in experiment [2] and 86.3% in experiment [3]. The fluorescence slope in experiment [4] is -0.608 (inactive). For the same compound, the NADPH fluorescence slope in experiment [5] is -7.6e-06 (inactive). In addition, in experiment [6], the slope was 0.00577 (inactive).

Consider `O=C(CCSc1nccn1Cc1ccccc1)N1CCOCC1`, for which the cell count in experiment [1] amounted to 447. In addition, the inhibition in experiment [1] was -6.8% (inactive); in experiment [3], -7.8% (inactive); in experiment [7], 1.9% (inactive); in experiment [8], -9.28% (inactive). Further, the inhibition of aggregation in experiment [2] is -9.1% (inactive). The nuclei count in experiment [2] is 93.1%; in experiment [3], 80.8%. Further, the fluorescence slope in experiment [4] is -0.524 (inactive). In addition, the NADPH fluorescence slope in experiment [5] was -5.2e-05 (inactive). For the same compound, in experiment [6], the slope is 0.00524 (inactive).
